{"source": "PubChem BioAssay (NCI)", "note": "Compounds without any hit were thinned out: in the full panel of roughly 83,000, 20% have a hit.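 48-hour exposure, single concentration, 96-well plates; percent growth endpoint where 0 means no net growth. Active: below 10.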 The source made the active and inactive calls."}
{"system": "786-0 renal", "test": "NCI-60 one-dose screen, 48 h (100 = growth as untreated, 0 = no growth, -100 = all killed)", "conditions": "10 µM unless noted"}
{"smiles": "O=C(Nc1ccc2ncnc(Nc3cccc(C(F)(F)F)c3)c2c1)c1cccs1", "growth": "57% (inactive)"}
{"smiles": "O=C1[C@@H](OS(=O)(=O)CC(F)(F)F)[C@H](c2ccc(F)cn2)N1c1cc2c3ccccc3ccc2c2ccccc12", "growth": "71.7% (inactive)"}
{"smiles": "COc1cc2cc(c1Cl)N(C)C(=O)C[C@H](OC(=O)[C@H](C)N(C)C(=O)CCS)C[C@]1(C)O[C@H]1[C@H](C)[C@@H]1C[C@@](O)(NC(=O)O1)[C@H](OC)/C=C/C=C(\\C)C2", "growth": "13.8% (inactive)"}
{"smiles": "COc1cc(/C=C/C(=O)c2cccs2)ccc1OCc1ccc(Cl)nc1", "growth": "75.3% (inactive)"}
{"smiles": "COc1cc(/C=C/C(=O)/C=C/c2cc3ccc(Cl)cc3[nH]c2=O)ccc1O", "growth": "30.8% (inactive)"}
{"smiles": "COc1ccc(/C=C/C(=O)/C=C(/C=C/c2ccc(OC)c(OC)c2)OB(F)F)cc1OC", "growth": "12.5% (inactive)"}
{"smiles": "COc1cc(/C=C/C(=O)/C=C/c2cc3ccc(Cl)cc3n(Cc3ccccc3)c2=O)ccc1O", "growth": "-55.7% (active)"}
{"smiles": "C=C(C)[C@@H]1CC[C@]2(C(=O)OCCCC[P+](c3ccccc3)(c3ccccc3)c3ccccc3)CC[C@]3(C)[C@H](CC[C@@H]4[C@@]5(C)CC[C@H](OC(=O)C(Cl)Cl)C(C)(C)[C@@H]5CC[C@]43C)[C@@H]12", "growth": "-77.9% (active)"}
{"smiles": "COc1ccc(C(=S)c2cc(OC)c(OC)c(OC)c2)cc1OC(=O)CCl", "growth": "27.4% (inactive)"}
{"smiles": "CNCc1cccc2c1OCCOCCOCCN(CCN1CCOCC1)S(=O)(=O)c1ccc(cc1)-c1cnc(N)c(n1)C(=O)N2", "growth": "10.6% (inactive)"}
{"smiles": "COc1ccc2[nH]c(=O)c(/C=C/C(=O)/C=C/c3ccc(O)c(OC)c3)cc2c1", "growth": "-42.7% (active)"}
